In the library only some 4.8% were active in any assay of this set; here they are far more common.
ATXN2 expr inh: Primary qHTS for Inhibitors of ATXN expression | AID 1745845, 2022 | HEK-293 ATXN2-luciferase reporter, luminescence, 24 h | Potency, µM (doses to about 57 µM), without a hit: at the top dose activity change, negative = inhibition, hits mostly inhibitors | hit rate 0.72% among 360,000; note: potency is the fitted concentration of half-maximal effect; % is set by controls: 0 for no effect and ±100 for the full control effect; nearly all actives have a fitted effect of over 55% in size
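qHTS (up to 57 uM final) was run with 24 h compound exposure of reporter cells at 37 °C. Each well was multiplexed: SteadyGlo luminescence measured ATXN2-luciferase expression after a fluorogenic Gly-Phe-AFC viability readout (25 uM final).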
TGFb SMAD3 inh: qHTS for Inhibitors of TGF-b; Potency, µM (highest dose often 46.1 µM), for the others: at the highest dose activity, negative = inhibition, usual class: inhibitors; HepG2 CAGA-GFP TGF-b/SMAD3 reporter, GFP fluorescence, 18 h; TGF-beta stimulated, 500 pg/mL final; AID 588855, 2011; hit rate 1.2% among 410,000; note: potency is the fitted concentration of half-maximal effect; % is set by controls: 0 for no effect and ±100 for the full control effect; nearly all actives have a fitted effect of over 65% in size
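Read-out: total well GFP (ex488/em500-530) summed from mean per-cell fluorescence. Cells: HEPG2 CAGA-GFP, 1% FBS DMEM, 18 h at 37 degrees C with 500 pg/mL final TGF-beta. Unstimulated wells served as the full-inhibition control; stimulated DMSO wells = 0%.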
DRD3 agonist: qHTS of D3 Dopamine Receptor Agonist: qHTS; hit rate 0.58% among 410,000; D3R DiscoveRx beta-arrestin cells, luminescence, 90 min; max activation, %; in the data active = max activation above about 30%; note: 0% is about no effect
Target sequence (P35462 whole entry, looked up): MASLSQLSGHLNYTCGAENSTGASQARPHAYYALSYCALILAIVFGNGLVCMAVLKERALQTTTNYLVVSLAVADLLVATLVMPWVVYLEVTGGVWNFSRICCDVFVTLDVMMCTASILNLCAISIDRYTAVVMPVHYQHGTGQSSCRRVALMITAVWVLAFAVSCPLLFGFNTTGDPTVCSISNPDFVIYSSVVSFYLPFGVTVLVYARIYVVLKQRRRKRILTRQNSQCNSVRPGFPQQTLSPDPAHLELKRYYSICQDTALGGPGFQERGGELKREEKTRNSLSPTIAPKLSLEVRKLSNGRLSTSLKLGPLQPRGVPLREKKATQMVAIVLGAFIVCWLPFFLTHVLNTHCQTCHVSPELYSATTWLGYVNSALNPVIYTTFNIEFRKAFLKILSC
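Cells at 1500/well, incubated overnight, then treated with pinned compounds (dopamine as control) for 90 min at 37 degrees C. DiscoveRx reagent added for 30 - 60 minutes at room temperature; luminescence read.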
DRD3 antagonist: qHTS of D3 Dopamine Receptor Antagonist: qHTS; D(3) dopamine receptor (Homo sapiens), P35462; D3R cells, DiscoveRx beta-arrestin luminescence, antagonist mode; hits give low values; max response, negative = inhibition, %; hit rate 2.5% among 360,000; in the data active = max response below about -50%; inconclusive = no clear call, values can overlap the other calls; note: % is set by controls: 0 for no effect and ±100 for the full control effect
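Cells plated overnight at 1500 cells/well, then exposed to library compounds with dopamine controls for 90 minutes at 37 degrees C. DiscoveRx reagent added for 30–60 minutes at room temperature; luminescence read, quantitative HTS format.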
ATXN viability: Viability Counterscreen for Primary qHTS for Inhibitors of ATXN expression. S2 cells (HEK-293 line with an ATXN2-luciferase reporter) viability, CellTiter-Fluor protease fluorescence, 24 h. Potency, µM (doses to about 56.7 µM), most hits filed as cytotoxic. hit rate 0.49% among 400,000. AID 651635, 2014; note: potency is the fitted concentration of half-maximal effect; nearly all actives have a fitted effect of over 40% in size
HepG2 viability: qHTS for Inhibitors of TGF-b: Cytotox Counterscreen. hit rate 0.76% among 410,000. AID 588856, 2011. HepG2 CAGA-GFP viability, ATP luminescence, 18 h. Potency, µM (titrated, usually from 46.1 µM), for inactives: at the highest dose activity change, negative = cytotoxicity, actives largely listed as cytotoxic; note: potency is the fitted concentration of half-maximal effect
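CellTiter-Glo luminescence gave cytotoxicity after 18 hours at 37 degrees C. The cells were HepG2 CAGA-GFP in 1% FBS DMEM, stimulated with 500 pg/mL TGF-beta after compound addition. %Activity was normalised to no-cell wells (complete cell-killing) and DMSO (no toxicity), and curves were fitted and classified.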
Numbers without * were called inactive; i = inactive; ? = inconclusive; . = no result shown. Unless noted, calls come from the whole dose curve; as a rule, active = well fitted curve in the direction sought with a large enough effect; inconclusive = small, poorly fitted or top-dose-only effect, or another doubt; inactive = no such curve, though single readings can be large; an effect the other way counts as inactive or inconclusive.

SMILES	ATXN2 expr inh	TGFb SMAD3 inh	DRD3 agonist	DRD3 antagonist	ATXN viability	HepG2 viability
CN1CCN(C(=O)c2ccc(COc3ccc(Cl)cc3Cl)cc2)CC1	7.0%	-17.7%	-22.4	-88.7*	i	-40.2%
CCOC(=O)C1CCCN(C(=O)c2ccc3c(c2)N(Cc2ccccc2)C(=O)c2ccccc2S3(=O)=O)C1 (stereo unspecified)	.	.	-2.4	.	.	-26.9%
CN(Cc1ccccc1)c1ccc(-c2nc(-c3ccncc3)no2)cc1[N+](=O)[O-]	1.5%	-19.0%	57.3*	.	i	-23.4%
Oc1ccccc1-c1cc(C(F)(F)C(F)F)[nH]n1	28.1%	11.2µM*	-9.1	-19.6	i	-36.3%
CCCC1CC(CSC(=N)N)OC1=O (stereo unspecified)	-7.4%	-17.0%	1.8	-1.3	i	-1.9%
CN(CCOc1ccc(Cl)cc1)C(=O)c1cccc(S(=O)(=O)N2CCN(c3ccc(F)cc3)CC2)c1	?	?	8.1	-0.4	?	-2.6%
Cc1ccc2nc(SCC(=O)Nc3ccc(C(N)=O)cc3)[nH]c2c1	1.1%	-9.6%	-7.3	-21.1	.	4.2%
CCN(CC)c1ccc(-c2nc(-c3ccccc3C)no2)cc1[N+](=O)[O-]	2.0%	-15.7%	-2.2	.	i	4.3%
COc1cc2nc(N3CCNCC3)nc(N)c2cc1OC	.	?	0.5	32.7	.	-92.8%
CCCCCCCCOC(=O)c1c(CSC(=N)N)n(C)c2cc(Br)c(OC(C)=O)cc12	.	?	2.9	21.4	31.6µM*	11.2µM*
CCCSc1ncc(Cl)c(C(=O)Nc2c(C(=O)c3ccc(C)cc3)oc3ccccc23)n1	.	.	3.1	.	.	4.9%
O=[N+]([O-])c1ccc(N2CCCCC2)s1	3.9%	-2.2%	-6.2	-22.5	i	-1.6%
COc1cc(OC)cc(C(=O)Oc2c(CN3CCOCC3)cc(Cl)c3cccnc23)c1	0.0%	?	-21.9	-63.8*	?	-121.0%
COc1ccc(N(C)C(=O)c2cn(CC(C)C)c(=O)c3cc(OC)c(OC)cc23)c(OC)c1	-15.1%	-0.1%	0.9	0.4	i	7.08µM*
C=CCn1c(-c2cccc(Cl)c2)n[nH]c1=S	3.0%	-15.5%	5.4	-56.8*	i	2.2%
CSc1nccc(-c2cc(Cl)c3c(c2)CC(CNC(=O)c2ccc(C)nc2)O3)n1 (stereo unspecified)	.	.	.	.	i	.
CCOC(=O)c1scc(-c2ccc(C)cc2)c1S(=O)(=O)Nc1ccc(OC)c(Cl)c1	-4.5%	?	-1.3	.	i	-35.0%
O=C(CCl)NCCNC(=O)c1cc(OCC(F)(F)F)ccc1OCC(F)(F)F	-1.5%	-4.6%	4.6	9.7	i	-18.8%
CCCNC(=O)C(Cc1cccc(C#N)c1)NC(=O)c1ccc(C#N)cc1 (stereo unspecified)	5.8%	-24.3%	89.7*	-7.3	i	-49.9%
COc1cc(OC)c(NS(=O)(=O)c2c(C)nc3sc(C)cn3c2=O)cc1Cl	.	-20.0%	1.8	.	.	-10.7%
COc1cccc(CNC(=O)CN2C(=O)N(c3ccc(C)cc3C)S(=O)(=O)c3ccccc32)c1OC	-27.4%	?	6.1	.	i	-4.0%
O=C(c1cc2ccccc2oc1=O)N1CCN(c2ccc(Cl)cc2)CC1	10.0%	0.4%	16.7	.	i	-1.1%
COc1ccc(-c2cc3c(=O)n(CC(=O)NCc4ccc(Cl)cc4)ncn3n2)cc1	12.8%	7.3%	4.9	11.5	.	-2.8%
O=C(CCS(=O)(=O)c1ccccc1)N(CCCN1CCOCC1)c1nc2ccc(F)cc2s1	?	?	-13.8	-16.2	.	12.6µM*
O=C(COC(=O)c1cc(S(=O)(=O)N2CCc3ccccc3C2)ccc1Cl)NCc1ccco1	-12.1%	-2.5%	-4.2	-55.0*	i	-0.6%
SMILES	ATXN2 expr inh	TGFb SMAD3 inh	DRD3 agonist	DRD3 antagonist	ATXN viability	HepG2 viability
CCOc1ccccc1N1CCN(Cc2ccc(OC)c(OC)c2OC)CC1	-22.3%	?	-38.7	-141.0*	i	-17.5%
CC(O)(COc1ccccc1)c1ccc2c(c1)CN(Cc1cccc3cccnc13)CCO2 (stereo unspecified)	.	.	.	.	i	.
c1ccc2nc(N3CCN(Cc4ccc5c(c4)OCO5)CC3)cnc2c1	-12.0%	-6.5%	-11.8	?	i	-11.9%
CCCCNC(=O)C1(C)CCCCN1Cc1ccccc1-c1ccccc1 (stereo unspecified)	?	?	-10.8	?	i	20µM*
O=C1c2cccnc2C(=O)N1Cc1ccc2c(c1)OCO2	2.7%	7.2%	40.6*	21.7	i	15.5%
O=C(Nc1cccc(C(F)(F)F)c1)Nc1ccc2snnc2c1	?	7.08µM*	5.4	.	i	-56.8%
COc1ccccc1CNc1nc2c(S(=O)(=O)c3ccc(C)c(C)c3)nnn2c2ccc(Cl)cc12	-2.7%	-8.9%	1.9	.	i	-23.9%
COc1ccccc1NC(=O)c1cc2cc3ccc(OC)c(Cl)c3nc2s1	.	-4.7%	-4.5	.	.	-3.6%
CC1(c2nnc(-c3ccncc3)o2)CC(c2ccc(Cl)cc2)=NO1 (stereo unspecified)	-17.3%	-9.2%	5.1	17.1	i	-23.4%
Cc1c(C(=O)N/N=C/c2ccc(-c3ccccc3[N+](=O)[O-])o2)sc(N)c1C#N	-20.3%	5.01µM*	-4.0	-9.4	i	-39.5%
O=C(NC(c1ccc(Cl)cc1)c1ccccn1)C1CCN(CCOc2ccc(Cl)cc2Cl)CC1 (stereo unspecified)	-38.5%	?	-10.6	-76.5*	i	-104.0%
O=C(c1ccc(CNS(=O)(=O)c2ccccc2)cc1)N1CCN(c2ccccn2)CC1	4.7%	-5.4%	1.4	33.2	i	-29.7%
COc1ccc(CN2C(=O)C(O)(CC(=O)c3ccc4c(c3)OCO4)c3ccccc32)cc1OC (stereo unspecified)	-0.5%	-0.9%	35.6*	3.5	i	-2.2%
Cc1ccc2c(c1)C(=C(C#N)C#N)C(=O)N2CCN1CCCCC1	-8.7%	-12.3%	-12.8	-54.6*	i	-182.4%
Cc1c(CN2CCCCC2C)c(=O)n(-c2ccccc2)n1C (stereo unspecified)	-4.7%	-16.1%	-12.9	-58.2*	i	-1.4%
Cc1cc2oc3c(c(=O)c2cc1C)C(c1ccc(C(C)C)cc1)N(c1nc(C)c(C)s1)C3=O (stereo unspecified)	7.1%	3.4%	3.3	.	i	-6.0%
CN(C)C(CNc1ccc(C(F)(F)F)cn1)c1ccccc1 (stereo unspecified)	-0.7%	29.1%	-14.7	-58.6*	i	5.5%
CC(C)(C)C(=O)Cn1ncc(Cl)c(Cl)c1=O	.	-0.7%	0.7	-11.3	7.94µM*	-9.1%
O=C(C1CCN(Cc2ccccc2)CC1)N1CCN(C/C=C/c2ccccc2)CC1	-12.4%	5.3%	-12.6	-54.2*	i	-17.2%
CCOc1ccc2nc3cc(N)ccc3c(N)c2c1	12.6µM*	.	-3.8	.	?	.
Cc1ccc(-c2cn3c(n2)sc2cc(C(=O)NC4CCCCC4)ccc23)cc1	.	2.2%	-2.6	.	.	-4.9%
COc1ccc(N2Cc3ccccc3C2=O)cc1	-2.8%	-8.2%	0.4	-8.1	?	-68.9%

Compound activity from PubChem.
